Screens deposited in PubChem by Broad Institute.
Hits are enriched below; roughly 2.2% of the tested compounds scored in any of these assays.
PGC1a acetyl inh – inhibitors of PGC1a acetylation signal, primary screen, cell-based, U2OS, AlphaScreen, inhibitor mode; AlphaScreen anti-acetyl-lysine; with virally co-expressed GCN5 acetyltransferase; inhibition, % at 15.6 µM; 350,000 compounds, 0.17% hits; AID 651687, 2012;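 active = every replicate shows inhibition of at least 40%; inconclusive = mean inhibition at least 40% but some replicate below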;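 also: 0% = neutral control wells and 100% = positive control wells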
LGR2 inh – inhibitors of bursicon-induced LGR2 CRE-luciferase signal, primary screen, cell-based, HEK293, CRE-luciferase reporter, bursicon stimulation. Drosophila bursicon receptor LGR2 (rickets). bursicon-stimulated, 4 h. inhibition, % at 9.99 µM. 380,000 compounds, 0.35% hits;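 active = drop in luminescence signal, shown as inhibition above about 50% in the replicate tests, limit read from the data, passing the limit was not always enough; inconclusive = probably only some replicates passing the limit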;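 also: agonist challenge used bursicon conditioned medium at about half maximal strength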
EWS-Fli block – EWS/Fli-driven NR0B1 reporter inhibitors, primary screen, A673 cells, NR0B1 luciferase, luminescence, MLPCN library; viability-normalised; inhibition, % at 12.6 µM; 350,000 compounds, 0.67% hits;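 active = mean inhibition of at least 50% after viability correction, with every replicate also passing that limit; inconclusive = mean reaches 50% but only one of two replicates passes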;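 also: firefly luciferase signal divided by Alamar Blue viability fluorescence both relative to DMSO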
PAX8 reporter – inhibitors of PAX8-driven TPO luciferase reporter, primary screen, RMG-I cells, single concentration | SteadyGlo, 24 h | inhibition, % at 12.6 µM | 360,000 compounds, 1.2% hits | AID 652154, 2013;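 active = mean replicate inhibition at least 60% with every replicate also reaching 60%; inconclusive = only one of the two criteria is met; inactive = mean below 60% and not all replicates reaching 60%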;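 also: luciferase light reporting Pax8 driven TPO promoter activity; plate controls were median of neutral control wells for no effect and mitoxantrone controls for full effect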
EBV LMP1 NFkB – EBV LMP1-driven NF-kappaB luciferase reporter inhibitors, primary screen, cell-based, luminescence, single point | 350,000 compounds, 0.69% hits | inhibition, % at 12.5 µM | LMP1-induced NF-kappaB luciferase reporter cells; in the data active = inhibition above about 41%; inconclusive = no clear call, values can overlap the other calls;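 also: 0% = neutral control wells and 100% = reference inhibitor control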
MITF TRPM1 inh – inhibitors of MITF-dependent TRPM1 promoter reporter, primary screen, cell-based, SK-MEL-5, single point, luciferase; SK-MEL-5 TRPM1 promoter luciferase, 24 h; inhibition, % at 12.5 µM; 330,000 compounds, 0.83% hits; AID 488899, 2010;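 active = mean inhibition across replicates of 60% or more, whatever share of single replicates reaches that level; inconclusive = some that reach 60%, reason not given; inactive = mean inhibition across replicates below 60%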
Numbers without * were called inactive; u = inconclusive; x = no result shown.

SMILES | PGC1a acetyl inh | LGR2 inh | EWS-Fli block | PAX8 reporter | EBV LMP1 NFkB | MITF TRPM1 inh
CSCCC(c1nnnn1-c1c(C)cccc1C)N1CCC(n2c(=O)[nH]c3ccccc32)CC1 (stereo not drawn) | -89 | 93* | 22 | 13 | x | x
O=C1CNC[C@H]2[C@H](c3ccc(Br)cc3)[C@@H](CO)N12 | -7 | 0 | 1 | -15 | x | x
O=C(O)[C@H]1[C@H](CO)[C@H]2Cn3c(ccc(-c4ccncc4)c3=O)[C@@H]1N2C(=O)C1CCC1 | x | 8 | -5 | x | x | x
Cc1cccc(S(=O)(=O)N2[C@@H]3Cn4c(ccc(-c5ccncc5)c4=O)[C@H]2[C@@H](C(=O)O)[C@@H]3CO)c1 | x | 1 | -4 | 1 | x | x
C[C@H]1CN([C@@H](C)CO)C(=O)c2c(c3ccccc3n2C)-c2ccccc2CO[C@H]1CN(C)C(=O)Oc1ccccc1 | x | -5 | 7 | 5 | x | x
C/C=C/c1ccc([C@@H]2[C@@H](CO)N3CCCCN(C(=O)Cc4cccnc4)C[C@@H]23)cc1 | 5 | 18 | -2 | 2 | x | x
COC(=O)[C@@H]1[C@@H](CO)[C@@H]2Cn3c(ccc(C4=CCCCC4)c3=O)[C@H]1N2C(=O)NC(C)C | 8 | -11 | 11 | -5 | x | x
N#Cc1ccc(-c2ccc([C@@H]3[C@H]4CN(C(=O)Cc5ccccc5)CCCCN4[C@H]3CO)cc2)cc1 | -1 | -7 | 4 | -2 | x | x
COc1cc(C2c3cc4c(c(O)c3CC3COC(=O)C32)OCO4)cc(OC)c1OC (stereo not drawn) | 0 | 7 | 44 | 88* | -8 | 41
Cc1ccccc1-c1ccc([C@H]2[C@H]3CN(C(=O)Cc4ccccn4)CCCCN3[C@H]2CO)cc1 | -16 | -16 | 3 | 0 | x | x
O=c1[nH]c2ccccc2n1C1CCN(C(CCc2ccccc2)c2nnnn2C2CCCCC2)CC1 (stereo not drawn) | 7 | 94* | 0 | 0 | x | x
Cc1cccc(S(=O)(=O)N2[C@@H]3c4ccc(-c5ccccc5)c(=O)n4C[C@H]2[C@H](CO)[C@H]3C(=O)O)c1 | x | -1 | 1 | -4 | x | x
O=C1NC(=O)N(c2ccccc2)C(=O)/C1=C/C=C/c1ccco1 | -5 | -9 | 60* | -24 | -4 | 95*
Cc1ccc(N2C(=O)NC(=O)/C(=C\c3ccoc3)C2=O)cc1 | -2 | 18 | -3 | -3 | -6 | 9
COc1ccccc1CN1[C@H](CO)[C@@H](c2ccccc2)C12CN(C(=O)Cc1ccccc1)C2 | -2 | -13 | 0 | 21 | x | x
CCN(CC)C(=O)c1ccc(NC(=O)c2cccc(C(F)(F)F)c2)cc1 | x | -10 | -7 | -8 | -3 | -15
Cc1cc([N+](=O)[O-])c2ccccc2[n+]1[O-] | x | x | x | x | 90* | 78*
COc1ccc2c(c1)C(NC(C)=O)CCc1cc(OC)c(OC)c(OC)c1-2 (stereo not drawn) | -6 | -4 | 55* | 84* | 0 | 46
COC(=O)[C@H]1[C@H](CO)[C@H]2Cn3c(ccc(-c4ccccc4)c3=O)[C@@H]1N2C(=O)c1ccccc1F | x | 10 | 0 | x | x | x
COC(=O)C1=C(C(=O)OC)SC2(S1)C(C(=O)OC)=C(C(=O)OC)Sc1c2ssc1=O | x | -32 | 45 | 26 | -20 | 101*
COC(=O)[C@@H]1[C@@H](CO)[C@@H]2Cn3c(ccc(-c4cncnc4)c3=O)[C@H]1N2S(=O)(=O)c1ccccc1C | x | 15 | 3 | 2 | x | x
CC1CCOC(=O)C=CC=CC(=O)OC2CC3OC4C5OC5(C)C(O)CC4(COC(=O)C1O)C2(C)C31CO1 (stereo not drawn) | 77* | 104* | 22 | 104* | 87* | 80*
COc1cccc(-c2ccc([C@@H]3[C@@H](CO)N4CCCCN(C(=O)Cc5ccncc5)C[C@H]34)cc2)c1 | -10 | -3 | x | -16 | x | x
COC(=O)C1=C(c2ccc(OCc3ccccc3)cc2)C[C@@H]2CC[C@H]1N2C(=O)NCc1ccc([N+](=O)[O-])cc1 | 1 | 10 | 10 | 68* | 2 | 14
COC(=O)c1ccc(NC(=O)CSc2nc3ccc(N4C(=O)C5C6C=CC(C6)C5C4=O)cc3s2)cc1 (stereo not drawn) | x | 104* | -22 | 8 | 14 | 62*
SMILES | PGC1a acetyl inh | LGR2 inh | EWS-Fli block | PAX8 reporter | EBV LMP1 NFkB | MITF TRPM1 inh
CC(C)(O)C(=O)Nc1ccc([N+](=O)[O-])c(C(F)(F)F)c1 | 0 | 8 | -4 | x | 3 | 0
COC(=O)C1=C(c2ccc(OCc3ccccc3)cc2)C[C@@H]2CC[C@H]1N2C(=O)NCc1ccccc1 | 2 | 10 | 2 | 15 | 8 | -2
COC(=O)C1=C(c2cccc(OCc3ccccc3)c2)C[C@@H]2CC[C@H]1N2C(=O)NCc1cc(C)oc1C(F)(F)F | x | 7 | 5 | 63* | -2 | 9
COc1ccc(-c2ccc([C@H]3[C@@H](CO)N4CCCCN(C(=O)Cc5ccccc5)C[C@@H]34)cc2)cc1 | -16 | 7 | x | -13 | x | x
CN(C)c1ccc(/C=C/C=C2/C(=O)NC(=O)N(c3ccccc3)C2=O)cc1 | x | x | 57* | 32 | -54 | 83*
CC(C)(C)n1nnnc1C(CCc1ccccc1)N1CCC(n2c(=O)[nH]c3ccccc32)CC1 (stereo not drawn) | -1 | 32 | 20 | 16 | x | x
CC12CCC(O)CC1CCC1C2CCC2(C)C(C3=CC(=O)OC3)C(O)CC12O (stereo not drawn) | -13 | 77* | 36 | 46 | -3 | 28
COC(=O)C1=C(c2ccc(OCc3ccccc3)cc2)C[C@@H]2CC[C@H]1N2C(=O)NCc1ccc(C(C)(C)C)cc1 | 5 | 14 | 30 | 86* | -23 | x
COc1cc(C2c3cc4c(cc3CC3COC(=O)C32)OCO4)cc(OC)c1OC (stereo not drawn) | -16 | -2 | 57* | x | 13 | x
C/C=C/c1ccc([C@H]2[C@@H](CO)N3CCCCN(C(=O)Cc4ccncc4)C[C@H]23)cc1 | -3 | 8 | 4 | 22 | x | x
COC1=C[C@@H]2C3=C([C@@H]2C1=O)[C@@H](NC(C)=O)CCc1cc(OC)c(OC)c(OC)c13 | -10 | x | -2 | 2 | -6 | 0
COc1cc2c(cc1OC)CN(c1ccc([N+](=O)[O-])c(C(F)(F)F)c1)CC2 | x | 93* | 1 | 5 | 8 | -2
C[C@H]1CN([C@@H](C)CO)C(=O)CCCn2cc(nn2)CO[C@@H]1CN(C)C(=O)Oc1ccc2ccccc2c1 | 6 | -12 | 0 | x | x | x
Cc1ccc(CS(=O)(=O)CCC(=O)N2CCC3(CC2)OCCO3)cc1 | 44* | 10 | x | x | -13 | 8
Cc1ccc(N2C(=O)NC(=O)/C(=C\C=C\c3ccco3)C2=O)cc1 | -10 | 4 | 56* | 10 | 2 | 102*
